Bioassay records (PubChem BioAssay)
aSyn 5UTR inh = MLPCN primary screen, SNCA 5' untranslated region; alpha-synuclein 5'UTR reporter, inhibitor activity; inhibition, % (tested at 7.5 µM); actives 0.82% (n = 300,000); AID 1813; in the data active means inhibition above about 60%;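 further: H4 neuroglioblastoma cells stably carrying SNCA 5'UTR luciferase fusion; 0% = DMSO wells and 100% = positive control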
A1 inh = inhibitors of the anti-apoptotic protein A1, read as caspase activation | MEF A1-2A-BIM cells, Caspase-Glo 3/7 luminescence, 3 h; percent of clofoctol response, vehicle zero | actives 0.066% (n = 330,000) | caspase activation, % (concentration not given with the values);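 active means over half of replicate activation scores above 10%, or exactly half above 10 with the replicate mean above 10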
Beta apoptosis = blocks beta cell apoptosis. INS-1E cytokine-induced death, ATP luminescence, 48 h; percent of positive-control rescue, neutral wells zero. protection from apoptosis, % (no concentration beside the values). actives 0.8% (n = 300,000);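 active means Every replicate reaches about 75%, or at least half do and their mean reaches it too, limit read from the data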;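 further: 0% = cytokine-treated negative control wells and 100% = positive control rescue; higher means more ATP so stronger rescue from cytokine killing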
CSC inhib = blocks cancer stem cells | cancer stem cell-like cells viability, luminescence | inhibition, % at 7.5 µM | actives 1.1% (n = 300,000); in the data active means inhibition above about 75%; tested in HMLE shEcad cells
Mdm2 MdmX PPI = inhibitors of human Mdm2/MdmX interaction | SaOS-2 split-luciferase Mdm2/MdmX complementation, luminescence | inhibition, % at 8 µM | O15151+Q00987 | actives 3% (n = 330,000);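 active means inhibition of at least 50% at 8 µM in the primary screen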
Target sequence (O15151 whole entry, looked up): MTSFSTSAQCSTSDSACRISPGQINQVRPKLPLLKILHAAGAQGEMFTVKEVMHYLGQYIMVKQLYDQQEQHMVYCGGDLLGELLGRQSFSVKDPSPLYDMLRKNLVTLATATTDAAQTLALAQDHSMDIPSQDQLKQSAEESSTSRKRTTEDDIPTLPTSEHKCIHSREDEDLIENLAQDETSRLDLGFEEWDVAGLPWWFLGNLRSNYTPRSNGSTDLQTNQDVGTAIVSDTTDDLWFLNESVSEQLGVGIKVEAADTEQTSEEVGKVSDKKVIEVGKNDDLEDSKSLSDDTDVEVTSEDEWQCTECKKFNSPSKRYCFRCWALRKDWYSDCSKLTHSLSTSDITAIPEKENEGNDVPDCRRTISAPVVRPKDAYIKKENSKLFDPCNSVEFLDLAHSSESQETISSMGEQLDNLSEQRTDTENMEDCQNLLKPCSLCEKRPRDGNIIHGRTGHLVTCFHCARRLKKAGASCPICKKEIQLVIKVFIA
Target sequence (Q00987 whole entry, looked up): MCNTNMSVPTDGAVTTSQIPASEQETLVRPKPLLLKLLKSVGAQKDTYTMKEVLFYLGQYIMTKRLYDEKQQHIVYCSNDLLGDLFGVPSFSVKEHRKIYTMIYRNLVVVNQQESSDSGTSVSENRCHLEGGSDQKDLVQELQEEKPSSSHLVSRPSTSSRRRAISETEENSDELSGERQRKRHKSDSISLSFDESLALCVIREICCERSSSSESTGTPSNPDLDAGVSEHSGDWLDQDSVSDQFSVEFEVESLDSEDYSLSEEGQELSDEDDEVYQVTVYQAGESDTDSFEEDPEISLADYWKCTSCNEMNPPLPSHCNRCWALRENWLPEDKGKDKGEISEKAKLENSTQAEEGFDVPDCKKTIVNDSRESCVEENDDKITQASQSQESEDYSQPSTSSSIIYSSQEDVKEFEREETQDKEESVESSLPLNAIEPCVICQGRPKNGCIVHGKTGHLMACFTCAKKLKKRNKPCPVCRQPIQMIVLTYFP
Mdm2-MdmX conf = human Mdm2/MdmX binding inhibition, confirmed; shares compounds with Mdm2 MdmX PPI; luminescent assay; inhibition, % at 8 µM; actives 55% (n = 10,000); AID 489028; in the data active means inhibition above about 40%
Full FLuc ctr = counter-screen for Mdm2/MdmX inhibitors: full-length luciferase; shares compounds with Mdm2 MdmX PPI; actives 77% (n = 6,200); AID 504607; inhibition, % at 8 µM; SaOS-2 full-length luciferase counterscreen, luminescence;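 active means mean inhibition at 8 µM reaching about 37%, which flags the compound as non-specific, limit read from the data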;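 further: p53-null SaOS-2 cells with luciferase driven by a doxycycline-inducible promoter; compound on cells about two nights before reading with doxycycline added after day one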
Starred values were filed as active, the others as inactive. In the library only some 4.1% were active in any assay of this set; here they are far more common.

Screening c1ccc(CNc2c(-c3cccc(SC4CCCCC4)c3)nc3ccccn23)cc1 returned A1 inh 1, Beta apoptosis 124*, CSC inhib 102*, Mdm2 MdmX PPI 71* and Mdm2-MdmX conf -1.
Screening COc1ccc([N+](=O)[O-])cc1COc1ccc2c(-c3ccccc3)cc(=O)oc2c1 returned aSyn 5UTR inh 27, A1 inh 0, Beta apoptosis 5, CSC inhib 3, Mdm2 MdmX PPI 52* and Mdm2-MdmX conf -18.
For COc1ccc(C(=O)c2cc([N+](=O)[O-])ccc2N2CCOCC2)cc1 the results were aSyn 5UTR inh inconclusive, A1 inh 1, Beta apoptosis 13 and CSC inhib 40.
Screening Nc1nc(C2CC2)c(Sc2sc(N)nc2C2CC2)s1 returned aSyn 5UTR inh 36, A1 inh 0, Beta apoptosis -22, CSC inhib 31, Mdm2 MdmX PPI 51*, Mdm2-MdmX conf 38 and Full FLuc ctr 119*.
For Clc1ccc(-[n+]2c(-c3cccc(Br)c3)[nH]c3nc4ccccc4nc32)cc1 the results were aSyn 5UTR inh -4, A1 inh 0, Beta apoptosis 40, CSC inhib -1, Mdm2 MdmX PPI 61* and Mdm2-MdmX conf 15.
`C=CCN1c2ccccc2[C@]23C[C@@H](C(=O)OC)N(C(=O)c4ccc(Br)cc4)C2=NC(C(=O)OC)=C(C(=O)OC)[C@H]13` gave aSyn 5UTR inh 2, A1 inh -1, Beta apoptosis -10, CSC inhib 39, Mdm2 MdmX PPI 96*, Mdm2-MdmX conf 68* and Full FLuc ctr 53*.
For CCN1CCN(c2cc(C)c3cc(NC(=S)N4CCN(c5ccccc5)CC4)ccc3n2)CC1 the results were aSyn 5UTR inh 20, A1 inh 1, Beta apoptosis 27, CSC inhib 42, Mdm2 MdmX PPI 100*, Mdm2-MdmX conf 44* and Full FLuc ctr 52*.
Screening CCOc1ccc(Oc2ccccc2NC(=O)CSCC(=O)Nc2cc(C)on2)cc1 returned aSyn 5UTR inh -4, A1 inh 0, Beta apoptosis -5, CSC inhib 6 and Mdm2 MdmX PPI 7.
`CC(C)CC(NC(=O)c1ccc(Cl)cc1)C(=O)OCC(=O)c1ccc2c(c1)NC(=O)CO2` (stereo not drawn) gave aSyn 5UTR inh 96*, A1 inh 15*, Beta apoptosis 68, CSC inhib 43, Mdm2 MdmX PPI 95*, Mdm2-MdmX conf 94* and Full FLuc ctr 17.
Screening CCSc1nnc(NC(=O)CN2C(=O)NC3(CCCC3)C2=O)s1 returned A1 inh -1, Beta apoptosis -2 and Mdm2 MdmX PPI 30.
NS(=O)(=O)c1ccc(N2CCN(C(=O)c3ccco3)CC2)nc1 was read as A1 inh 0, Beta apoptosis 3, CSC inhib 7 and Mdm2 MdmX PPI 10.
`C#CCN1C=C(C(=O)OCC)C(C)N(Cc2ccccc2I)S1(=O)=O` (stereo not drawn) gave Mdm2 MdmX PPI 55*, Mdm2-MdmX conf 49* and Full FLuc ctr 51*.
For Cc1nc2nc(C)c(NS(=O)(=O)c3ccc4c(c3)CCCC4)c(=O)n2[nH]1 the results were aSyn 5UTR inh 19, A1 inh -1, Beta apoptosis -7 and Mdm2 MdmX PPI 7.
`CCC1CCC/C1=N\NC(=O)c1ccccc1C` (stereo not drawn) gave aSyn 5UTR inh 4, A1 inh 0, Beta apoptosis 5, CSC inhib -1 and Mdm2 MdmX PPI -6.
`CCN(CC)S(=O)(=O)c1ccc(N/N=C/c2ccc(O)cc2O)nc1` gave aSyn 5UTR inh 90*, A1 inh 0, Beta apoptosis 66, CSC inhib 112*, Mdm2 MdmX PPI 65*, Mdm2-MdmX conf 78* and Full FLuc ctr 50*.
